Screening results (PubChem)
Rows were chosen to be rich in hits. Some 1.3% of all compounds tested hit in one or more screens of this group.
EPAC1 antag = blocks human EPAC1 exchange factor; 360,000 tested, 0.14% active; Potency, µM (doses to about 115 µM), inactives show at the top dose activity change, negative = inhibition, most hits filed as inhibitors; EPAC1 GEF assay, Rap1b-BODIPY-GDP exchange fluorescence;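 further: plate controls were vehicle for no effect and positive control for full effect; nearly all actives have a fitted effect of over 50% in size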
Target sequence (O95398 whole entry, looked up): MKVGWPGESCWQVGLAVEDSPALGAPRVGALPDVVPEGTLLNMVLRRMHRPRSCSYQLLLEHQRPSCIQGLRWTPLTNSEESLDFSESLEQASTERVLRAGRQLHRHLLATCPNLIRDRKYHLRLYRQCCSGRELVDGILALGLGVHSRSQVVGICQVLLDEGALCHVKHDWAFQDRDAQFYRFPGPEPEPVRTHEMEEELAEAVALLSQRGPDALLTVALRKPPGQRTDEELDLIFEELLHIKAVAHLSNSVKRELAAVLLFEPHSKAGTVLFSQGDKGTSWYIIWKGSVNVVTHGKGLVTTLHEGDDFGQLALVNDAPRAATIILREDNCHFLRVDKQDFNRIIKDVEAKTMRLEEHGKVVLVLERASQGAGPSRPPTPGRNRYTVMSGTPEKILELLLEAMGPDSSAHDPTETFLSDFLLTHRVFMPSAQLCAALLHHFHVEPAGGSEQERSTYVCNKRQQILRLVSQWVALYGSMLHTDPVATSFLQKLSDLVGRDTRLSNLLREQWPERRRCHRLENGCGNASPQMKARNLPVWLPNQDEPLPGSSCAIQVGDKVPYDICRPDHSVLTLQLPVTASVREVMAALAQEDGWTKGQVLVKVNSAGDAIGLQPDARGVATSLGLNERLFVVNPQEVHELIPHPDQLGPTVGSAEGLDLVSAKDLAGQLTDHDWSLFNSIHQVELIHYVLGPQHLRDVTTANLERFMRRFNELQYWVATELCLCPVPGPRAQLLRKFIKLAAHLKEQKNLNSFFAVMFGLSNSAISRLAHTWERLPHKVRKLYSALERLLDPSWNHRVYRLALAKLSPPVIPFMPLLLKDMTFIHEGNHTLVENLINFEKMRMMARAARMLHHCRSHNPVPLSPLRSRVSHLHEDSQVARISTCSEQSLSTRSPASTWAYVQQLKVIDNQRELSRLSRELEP
BRCA1 expr act = increases BRCA1 expression | Potency, µM (series often up to 46.1 µM), for the others: at the top dose activation, usual class: activators | 380,000 tested, 1.1% active | MCF7-BRCA1-FFLuc reporter, luminescence, 48 h; response scale: scaled: vehicle 0%, 10 µM genistein 100%; further: nearly all actives have a fitted effect of over 80% in size
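First, MCF7-BRCA1-FFLuc cells (2000/well) attach for 2 h; next, compounds are pin-added and incubated 48 h at 37 °C; finally, luciferase reagent is added and luminescence read after 15 min.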
EPAC2 ag = EPAC2 (human) agonism; Q8WZA2; EPAC2 activation, biochemical qHTS; response scale: 100% = 6.5 mM cAMP response; Potency, µM (top dose mostly 154 µM), for the others: top-dose activation, hits mostly activators; 360,000 tested, 0.079% active; AID 720711; further: nearly all actives have a fitted effect of over 50% in size
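Fluorescence exchange assay: 100 nM EPAC2 with 250 nM RAP1B-BODIPY-GDP and 50 uM GDP; compounds tested as a concentration-titration series (qHTS). Loss of Rap1-bound BODIPY-GDP fluorescence read at 480/540 nm; data normalized to 6.5 mM cAMP.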
RGS4 inhibitor = human RGS4 inhibition. P49798. Transcreener GDP fluorescence polarization, RGS4-accelerated GTP hydrolysis. 390,000 tested, 0.039% active. Potency, µM (series often up to 114 µM), for the others: at the highest dose activity change, negative = inhibition, hits mostly inhibitors. AID 504845; further: on the % scale 0 is the no-effect control and ±100 the full control effect; nearly all actives have a fitted effect of over 75% in size
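MLSMR compounds (23 nl, pin-transferred) preincubated 10 min at room temperature with a 500nM (2x) first reagent, then RGS4 at 900nM (2x) plus Transcreener GDP mix added; fluorescence polarization (620/688 nm) read before and after 90 min at 30 °C.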
EPAC1 ag = EPAC1 (human) agonism | O95398 | 360,000 tested, 0.073% active | EPAC1 agonist qHTS, biochemical assay; response scale: 100% = response to 6.5 mM cAMP | AID 720707 | Potency, µM (doses to about 154 µM), for the others: at the highest dose activation, usual class: activators; further: nearly all actives have a fitted effect of over 60% in size
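Fluorescent GDP-exchange assay: 100 nM EPAC1 with 250 nM Rap1B preloaded with BODIPY-GDP and 50 uM GDP; compounds tested as concentration series, 5 min at room temperature, then read every 5 min for 30 min (ex 480/em 540 nm); normalized to 6.5 mM cAMP.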
EPAC2 antagonist = antagonists of human EPAC2; EPAC2 GEF exchange of Rap1B-BODIPY-GDP, fluorescence; AID 720708; Q8WZA2; Potency, µM (series often up to 114 µM), for inactives: at the top dose activity, negative = inhibition, hits mostly inhibitors; 360,000 tested, 0.18% active; further: on the % scale 0 is the no-effect control and ±100 the full control effect; nearly all actives have a fitted effect of over 45% in size
* hit, by the source's call; i = inactive; ? = inconclusive; . = not tested or not shown; ! = not confirmed by another sample; [ ] = remark or other dose. The call rests on the fitted dose curve; in most records, active means well fitted curve in the direction sought with a large enough effect; inconclusive means small, poorly fitted or top-dose-only effect, or another doubt; inactive means no such curve, though single readings can be large; an effect the other way counts as inactive or inconclusive. Potency means the concentration at half of the fitted maximal effect.

SMILES	EPAC1 antag	BRCA1 expr act	EPAC2 ag	RGS4 inhibitor	EPAC1 ag	EPAC2 antagonist
CCOc1ccc(CCNC(=O)Cc2ccc(NC3=NC4CS(=O)(=O)CC4S3)cc2)cc1OCC (configuration not stated)	-6.2%	2.5%	-2.4%	-20.9%[56.9 µM]	8.6%	-0.8%
C[C@H]1O[C@@H](O[C@H]2[C@@H](O)C[C@H](O[C@H]3[C@@H](O)C[C@H](O[C@H]4CC[C@@]5(C)[C@H](CC[C@@H]6[C@@H]5C[C@@H](O)[C@]5(C)[C@@H](C7=CC(=O)OC7)CC[C@]65O)C4)O[C@@H]3C)O[C@@H]2C)C[C@H](O)[C@@H]1O	-7.1%	-78.4%	3.9%	1.68µM*!	-8.4%	7.1%
COc1ccc(/C=C(\NC(=O)c2ccc(Cl)cc2)C(=O)NCc2cccnc2)cc1OC	12.3%	-10.9%	-2.9%	.	2.9%	4.4%
Cc1ccc(CNC(=O)CSc2ccsc2[N+](=O)[O-])cc1	-8.7%	?	2.9%	-7.2%	-8.6%	-2.8%
CC(C)CN(/C=N/c1sc2c(c1C#N)CCCCC2)CC(C)C	-0.4%	-10.5%	3.1%	-12.7%	6.4%	0.0%
Cc1ccc(C(=O)NCCSC(C)(C)C)cc1	7.5%	31.3%	5.0%	-11.9%	-3.2%	9.0%
Cn1nccc1C(=O)Nc1ccc2c(c1)OCO2	1.3%	12.6µM*	8.7%	9.4%	-4.1%	-0.7%
COc1cc(/C=C2\SC(=S)N(NS(=O)(=O)c3ccc(C)cc3)C2=O)cc(OC)c1OC	79.4µM*	-25.7%	-3.5%	1.9%	-0.9%	50.1µM*
Cc1noc(/C=C/c2ccc(-c3ccccc3Cl)o2)c1[N+](=O)[O-]	3.7%	58.4%	100µM*	10.9%	-2.2%	217.5%
CC(=O)N1CCc2cc(S(=O)(=O)NCCC(=O)Nc3cc(C)cc(C)c3)ccc21	8.4%	-9.0%	4.2%	-8.4%	4.8%	-2.1%
CC(=O)N1CCc2cc(S(=O)(=O)NCCC(=O)Nc3ccc4c(c3)OCCO4)ccc21	3.7%	11.2µM*	5.3%	16.5%	-11.0%	-0.9%
COc1ccccc1NC(=O)c1c(O)c2ccccc2[nH]c1=O	0.0%	-9.5%	10.4%	2.9%	-3.4%	4.3%
Cc1ccc(C2=N/C(=C/N3CCOCC3)C(=O)O2)cc1	-3.9%	8.91µM*	0.7%	37.0%	-3.7%	-1.3%
Cc1ccc(/C=N/NC(=O)Nc2ccccc2)o1	0.2%	12.6µM*	7.2%	-7.7%	4.8%	2.9%
Nn1c(SCc2ccccc2F)nnc1-c1cccnc1	15.4%	8.91µM*	6.8%	12.3%	15.0%	-0.3%
O=c1cc(-c2ccccc2)nc2cc(-c3ccc(Br)cc3)[nH]n12	3.8%	19.0%	-1.1%	4.0%	-15.8%	10.1%
Cc1nc2c(C(F)(F)F)cccc2c2c1CCS2	?	-2.8%	4.4%	12.5%	2.2%	-14.8%
Cn1cc(-c2ccc(C(=O)Nc3cccc(Oc4ccccc4)c3)c3occc23)cn1	7.3%	11.2µM*	0.4%	.	5.7%	9.4%
CC(C)(C)N1CC(C(=O)Nc2ccc(S(=O)(=O)N3CCCCC3)cc2)CC1=O (configuration not stated)	2.3%	6.4%	9.8%	-9.1%	1.1%	-3.4%
S=C(Nc1nc2c(s1)CCCC2)NC1CC1	-7.4%	6.31µM*	-4.6%	-22.6%	1.9%	-3.2%
Cc1ccc(CN=C2Nc3ccccc3CS2)cc1	-2.9%	?	14.4%	33.7%	19.3%	0.2%
CCC(CC)C(=O)c1c[nH]c(C(=O)NN)c1	-3.8%	-51.1%	11.0%	26.9%	4.5%	2.6%
COc1cc(OC)c(-c2c3cc(O)c(=O)cc-3oc3cc(O)c(O)cc23)cc1OC	181.9%	-34.8%	112µM*	?	100µM*	92.4%
COc1cc(CNCc2ccc(OC)c(OC)c2OC)cc(OC)c1	-8.7%	-50.7%	5.2%	-5.5%	2.2%	5.9%
CCCCNC(=O)N(C)c1nc2ccccc2s1	-7.8%	4.47µM*	6.7%	-24.6%	-3.3%	-0.8%
SMILES	EPAC1 antag	BRCA1 expr act	EPAC2 ag	RGS4 inhibitor	EPAC1 ag	EPAC2 antagonist
Cc1cc(C(=O)CN2C(=O)NC3(CCCCC3C)C2=O)c(C)n1Cc1cccs1 (configuration not stated)	4.7%	4.47µM*	6.5%	25.2%	-2.4%	-12.3%
CC(C)CC(NC(=O)C1CCCN1C(=O)CNC(=O)OCc1ccccc1)C(=O)O (configuration not stated)	-4.2%	0.2%	8.0%	-9.6%	9.5%	0.3%
COc1ccc(OC)c(CNC(=O)CCc2cn(C)c3ccccc23)c1	-12.1%	-13.9%	11.8%	26.7%	-1.4%	-4.6%
CCc1cc2c(Sc3nc4ccccc4s3)ncnc2s1	-4.1%	-29.9%	5.2%	-16.3%	-2.2%	4.7%
CCC(=O)Nc1ccccc1C(=O)OCC(=O)c1ccccc1	4.1%	2µM*	1.5%	22.9%	-2.5%	-1.3%
CCOc1ccc(NC(=O)c2ccc(F)cc2F)cc1	-4.2%	11.2µM*	4.4%	28.3%	-1.8%	0.3%
CC1Cc2nc(SCC(N)=O)n(Cc3ccccc3)c(=O)c2S1 (configuration not stated)	-12.5%	0.0%	6.4%	23.8%	1.1%	1.4%
N#Cc1c(-c2ccccc2)nc(SCC(=O)Nc2ccc(OC(F)(F)Cl)cc2)[nH]c1=O	?	8.2%	-6.2%	0.4%	-5.4%	35.5µM*
CNC(=O)CN(C1CCCCC1)S(=O)(=O)c1ccc(F)cc1	10.3%	3.6%	-0.5%	-13.7%[11.4 µM]	-3.9%	6.5%
O=C(/C=C/c1ccco1)Nc1nc(-c2ccccn2)cs1	?	-42.4%	-5.6%	?	-3.4%	-11.0%
COc1ccccc1OCc1cc(C(=O)N2CC3C[C@@H]4CC2C[C@H](C3)C4)no1	-12.6%	7.94µM*	10.8%	-8.0%	3.4%	-10.9%
O=C(NC(=S)Nc1cccc([N+](=O)[O-])c1)c1ccco1	-8.5%	84.2%	8.4%	-14.0%	3.1%	1.4%
Cc1cc2nc(-c3ccccc3)cc(=O)n2[nH]1	7.9%	10µM*	17.2%	2.9%	4.4%	9.1%
Cc1ccccc1/C=N/NC(=O)CSc1nc2ccccc2o1	8.6%	-15.2%	-5.9%	-4.1%	-1.6%	7.4%
N#Cc1c(-c2ccccc2)nc(SCC(=O)N2c3ccccc3Sc3ccccc32)[nH]c1=O	79.4µM*	9.0%	2.2%	2.9%[11.4 µM]	9.1%	8.91µM*
CC(=O)OCCn1c2nc(=O)[nH]c(=O)c-2nc2cc(C)c(C)cc21	i	-13.1%	100µM*	-6.5%	50.1µM*	i
O=C(CSc1nnc(-c2ccc(O)cc2)o1)N1CCOCC1	9.8%	83.0%	-5.4%	4.1%	-7.2%	-2.5%
CC1CN(C(=O)CCC(=O)NCCCc2ccccc2)c2ccccc2O1 (configuration not stated)	-14.4%	-1.4%	1.0%	-7.4%	-6.5%	3.5%
CN(C)S(=O)(=O)c1cc(C(=O)NCc2ccccc2)c(Cl)cc1Cl	-21.6%	1.4%	3.7%	7.9%[56.9 µM]	1.3%	-1.6%
Cc1nn(-c2ccccc2)c(N)c1Sc1cccc([N+](=O)[O-])c1	-9.2%	?	6.8%	?	-2.3%	-9.9%[57.1 µM]
Cc1cccc(C)c1NC(=O)CN(C)C(=O)c1ccc(-n2cncn2)c([N+](=O)[O-])c1	?	-11.8%	7.4%	8.2%	-37.7%	-4.5%
Oc1ccc(-c2nnc(SCC3CCCCC3)o2)cc1	17.8%	6.31µM*	3.8%	-17.8%	21.9%	9.4%
O=C(CCN=C1NS(=O)(=O)c2ccccc21)OCc1c(F)c(F)c(F)c(F)c1F	10.6%	-41.6%	-3.7%	-1.8%	-9.1%	-0.4%
